Results: PubChem BioAssay AID2315 (National Center for Advancing Translational Sciences (NCATS), 2010)
Values joined by “and” are separate entries in the source; they are usually repeats but may differ in a detail not shown here. Identical values can stand only once. Among all 290,000 compounds or so, about 27,000 (9.3%) were called active. The entries come from a sample that favours actives as a whole. Unmarked numbers belong to inactive results. Rule as the data show it: active = inhibition mostly above about 28% (no sharp cut-off); inactive = mostly below about 43%.

Assay: A qHTS for Small Molecule Inhibitors of Shiga Toxin; also: 0% is about no effect
Conditions: Vero cells, Shiga toxin protein synthesis inhibition reporter; at 38.7 µM, hits give high values
Molecule `CCOCCOC(=O)C(C)Oc1ccc(Oc2ncc(C(F)(F)F)cc2Cl)cc1` (stereo unspecified) has an inhibition of -6.29%. Molecule `COc1ccc2[nH]c(=O)c(CN(Cc3cccnc3)S(=O)(=O)c3ccccc3F)cc2c1` has an inhibition of -10.7%. Molecule `CCOc1ccc(N(C)S(=O)(=O)c2cnc[nH]2)cc1` has an inhibition of 10.4%. `COc1ccccc1-n1c(SCC(=O)Nc2cccc(C(=O)O)c2)nnc1-c1ccccc1O` showed an inhibition of 6.46%. With `Cc1cc(/C=N/NC(=O)c2cccnc2)c(C)n1CC(C)C` the inhibition was 80.1% (active). In the case of `CCOC(=O)CSc1nc(N2CCOCC2)c2c(c1C#N)CC(C(C)C)OC2` (stereo unspecified), the inhibition is reported as -7.43%. `COc1ccc(-n2ncc3c2CC(C)(C)CC3NC(=O)CCc2c(C)noc2C)cc1` (stereo unspecified) gave an inhibition of 27.2%. Molecule `COCCCNC(=O)C1CC(=O)N(CCc2ccc(F)cc2)C1` (stereo unspecified) has an inhibition of -8.38%. With `Cc1nc2cc(-c3ccc(F)cc3)nn2c(N2CCOCC2)c1C` the inhibition was 62.6%. Molecule `COc1cccc(-c2nnc(N(C)C(=O)c3ccno3)s2)c1` has an inhibition of 30.2%. With `Cn1cc(Cl)c(C(=O)NNC(=S)Nc2cccc(Cl)c2)n1` the inhibition was 49.5% (active). `Cc1ccc(-n2c(SCC(=O)NCCC3=CCCCC3)nc3n[nH]c(C)c3c2=N)cc1Cl` gave an inhibition of -4.66%. In the case of `CCCC[C@H]1COCCS(=O)(=O)N1Cc1cccc(Cl)c1`, the inhibition is reported as -0.556%. For `O=C(O)CCC(=O)N(Cc1ccccc1)Cc1ccccc1`, the inhibition was -10.9%. Molecule `O=C(O)c1ccc(N/N=C/c2cn(-c3ccccc3)nc2-c2cccs2)cc1` has an inhibition of 46.3%. For `COc1ccccc1NC(=O)c1cc(N2C(=O)C3C4CCC(C4)C3C2=O)ccc1Cl` (stereo unspecified), the inhibition was -3.33%. `COc1ccc(C(=O)NC2CC2)cc1OC1CCN(Cc2ccc(SC)cc2)CC1` gave an inhibition of -0.345%. In the case of `CCNS(=O)(=O)c1ccc(CCC(=O)N2CCN(c3cc(Cl)ccc3C)CC2)cc1`, the inhibition is reported as -3.72%. For `CCOC(=O)N1CCN(Cc2nnc(-c3ccccc3Cl)o2)CC1`, the inhibition was -5.19%. With `CCOC(=O)Nc1ccc(NC(=O)OCC)cc1` the inhibition was 52.3% (active). `O=C(NCCc1ccccc1)c1ccc(NC2=NC3CS(=O)(=O)CC3S2)cc1` (stereo unspecified) gave an inhibition of 3.05%. Molecule `CC(CC(=O)Nc1ccc(F)cc1F)S(=O)(=O)c1ccc2c(c1)NC(=O)CO2` (stereo unspecified) has an inhibition of -3.11%. Molecule `O=C(COc1ccccc1)NCCc1nc2ccccc2[nH]1` has an inhibition of -37.8%. Molecule `C/C(=N\NC(=O)CNc1cccc2ccccc12)c1ccc(Br)s1` has an inhibition of -8.07%. For `Nc1ccccc1SCc1cc([N+](=O)[O-])cc2c1OCOC2`, the inhibition was 62% (active). In the case of `CCCc1cc(C(=O)Nc2ccc(Cl)cn2)cs1`, the inhibition is reported as 57.6% (active). In the case of `O=C(/C=C/c1ccc(Cl)cc1Cl)NCc1ccco1`, the inhibition is reported as 94.1% (active). In the case of `Cc1cnc(NC(=O)CSc2c(Cl)cccc2Cl)s1`, the inhibition is reported as 24.3%. `CCOC(=O)C1(Cc2ccccc2C)CCCN(C(=O)CCc2c(C)noc2C)C1` (stereo unspecified) showed an inhibition of 15.6%. With `Cc1ccc(OCC(=O)Nc2ccc(-c3nnc(-c4ccco4)o3)cc2)cc1` the inhibition was 22.1% (active). In the case of `CSCCC(NS(=O)(=O)c1ccc(C)cc1)C(=O)N1CCCC1` (stereo unspecified), the inhibition is reported as -8.89%. For `O=C(/C=C/c1cnc2ccccc2n1)NC1CCCCCC1`, the inhibition was 112% (active). With `O=C(CCc1ccccc1)NNc1ccc(F)cc1` the inhibition was -4.35%. `O=C1CCc2cc(S(=O)(=O)N3CCC(C(=O)NCc4ccccc4Cl)CC3)ccc2N1` showed an inhibition of -4.83%. Work on `COc1ccc(CNC(=O)Cc2ccc(-c3ccccc3)cc2)cc1OC` yielded an inhibition of -1.2%. Work on `O=C(Nc1c2c(nn1-c1cccc(Cl)c1)CS(=O)(=O)C2)c1cccs1` yielded an inhibition of 2.33%. In the case of `CCCC(C)c1nnc(NC(=O)C2CC(=O)N(c3ccc(OCC)cc3)C2)s1` (stereo unspecified), the inhibition is reported as -3.18%. With `Cc1snc(SCc2c(F)cccc2Cl)c1C#N` the inhibition was -6.99%. Work on `COCCNC(=S)N(CCc1c(C)[nH]c2ccc(C)cc12)Cc1cccnc1` yielded an inhibition of 3.9%. With `O=C(Nc1cccc(-c2nnc(-c3ccccc3)o2)c1)C1CCCO1` (stereo unspecified) the inhibition was 85% (active). For `CN(CCC(=O)Nc1cc(S(=O)(=O)N(C)C)ccc1Cl)CC(=O)Nc1ccc(F)cc1`, the inhibition was 1.75%. In the case of `O=C(O)CCc1cccnc1`, the inhibition is reported as -4.95%. `N#Cc1c(NC(=O)CCCl)sc2c1CCCCC2` showed an inhibition of 25%. For `CCOc1ccc(NC(=O)Nc2cc(C)on2)cc1`, the inhibition was 91.1% (active). For `Cc1ccc(-n2ncc3c(Nc4cccc(C(=O)O)c4)ncnc32)cc1`, the inhibition was 76.6% (active). With `COc1ccc(C2C3=C(OC(C)=O)c4ccccc4C3=Nc3c2c(=O)n(C)c(=O)n3C)cc1` (stereo unspecified) the inhibition was -4.21% and -6.55%. With `COc1ccc(C(=O)Nc2cccnc2)cc1C(=O)Nc1cccnc1` the inhibition was 9.57%. `C=CCOC(=O)C(=C)C` showed an inhibition of -5.85%. In the case of `O=C(Nn1c(-c2ccccc2)nc2ccccc2c1=O)c1ccc([N+](=O)[O-])cc1`, the inhibition is reported as -8.82%. With `Cc1cccc(-c2nc(CS(=O)CC(=O)NC(C)CCc3ccccc3)c(C)o2)c1` (stereo unspecified) the inhibition was -4.68%. With `CCc1ccccc1NC(=O)CSc1nnc(-c2ccncc2)o1` the inhibition was 6.43%. `CC(C)(C)c1ccc(CN2C(=O)c3ccccc3S2(=O)=O)cc1` gave an inhibition of 32.5%. `CCOC(=O)C1CCCN(C(=O)c2cncc(Br)c2)C1` (stereo unspecified) gave an inhibition of -10.3%. `CCC(Cc1ccccc1)NS(=O)(=O)c1ccc2c(c1)NC(=O)CS2` (stereo unspecified) gave an inhibition of 1.38%. `COC(=O)c1ccc(COc2ccc(C#N)cc2)o1` gave an inhibition of -6.04%. With `O=C(Cc1cccs1)NCc1cccc(C(F)(F)F)c1` the inhibition was 61.9% (active). In the case of `Cn1c(SCC(=O)c2cccs2)nnc1-c1ccco1`, the inhibition is reported as 58.7% (active). `Cc1ccc(-n2c(-c3ccc(Cl)cc3)n[nH]c2=S)cc1` showed an inhibition of 4%. With `O=C(CCn1c(=S)[nH]c2cc3c(cc2c1=O)OCO3)NCc1ccc(Cl)cc1` the inhibition was 1.66%. In the case of `Cc1occc(=O)c1OCc1ccc(F)cc1`, the inhibition is reported as -2.22%. In the case of `COc1ccc(-c2nc(CS(=O)CC(=O)NCc3ccccc3)c(C)o2)cc1OC` (stereo unspecified), the inhibition is reported as -3.29%. `COc1ccccc1N1CC(C(=O)Nc2nnc(SCC(=O)NCC3CCCO3)s2)CC1=O` (stereo unspecified) showed an inhibition of -8.54%. With `COc1ccc(NS(=O)(=O)c2cc(NC(=O)C3CCCCC3)ccc2N2CCOCC2)cc1` the inhibition was -4.94%. `O=C(NCCN1CCN(C(=O)c2cccc([N+](=O)[O-])c2)CC1)C(=O)NCc1ccc(Cl)cc1` gave an inhibition of -5.68%. For `O=C(NCc1ccc(F)cc1)C1CCN(C(=O)Nc2ccc(F)cc2)CC1`, the inhibition was -9.53%. For `COC(=O)c1ccccc1NC(=O)CSc1nc2c(c(=O)[nH]1)CCC2`, the inhibition was -2.68%. `O=C(Nc1ccccc1C(=O)Nc1ccncc1)c1ccc([N+](=O)[O-])cc1` showed an inhibition of -5.25%. For `Cc1ccc(NC(=O)CSc2nnc(CNC(=O)c3ccccc3F)o2)cc1Cl`, the inhibition was -10.8%. With `Cc1cccc(CSc2nnc(C)c(=O)n2N)c1` the inhibition was -13%. Molecule `Cc1cc(C(=O)COC(=O)c2cccs2)c(C)n1-c1c(C)n(C)n(-c2ccccc2)c1=O` has an inhibition of 14.6%. `CC(=O)C1C(c2ccc(Cl)cc2)NC(=O)NC1(O)C(F)(F)F` (stereo unspecified) showed an inhibition of -1.27%. In the case of `O=[N+]([O-])c1ccccc1/C=C/CN1CCC(O)CC1`, the inhibition is reported as -7.66%. `Cc1nc(C)c(C(=O)Nc2cccc(C)c2C)o1` gave an inhibition of -7.98%. In the case of `COc1ccc(CCNC(=O)CCNS(=O)(=O)c2cc(Br)cnc2N)cc1OC`, the inhibition is reported as -6.21%. `Nc1cc(N2CCCCCC2)c2nonc2c1[N+](=O)[O-]` showed an inhibition of -13.9%. For `O=C(NC1CCC(O)CC1)c1ccccc1OCc1ccc(F)cc1` (stereo unspecified), the inhibition was -2.79%. Work on `CN(CC(=O)Nc1ccccc1F)CC(=O)Nc1ccccc1Br` yielded an inhibition of 13%. With `Cc1cc(OC(=O)c2ccccc2Cl)ccc1N1C(=O)CCC1=O` the inhibition was 60.4% (active). For `Cn1c(SCc2c(F)cccc2Cl)nnc1-c1cnccn1`, the inhibition was 119% (active). For `Cc1ccc(C)c(N2CCN(C(=O)CCCn3c(=O)c4cccn4c4cccnc43)CC2)c1`, the inhibition was -8.84%. With `O=C(Cc1ccccc1)Nc1ccc(NC(=O)c2cccnc2)cc1` the inhibition was -11.9%. With `CCCC(C)NC(=O)C1CCN(C(=O)C2CC(=O)N(c3ccc(C)cc3)C2)CC1` (stereo unspecified) the inhibition was 9.21%. Molecule `Cc1ccc(N(C(=O)c2snc(C(N)=O)c2N)C(C(=O)NCC2CCCO2)c2c[nH]c3ccccc23)cc1` (stereo unspecified) has an inhibition of 23.7%. Molecule `Cn1c(SCC(=O)N2CCCC2)nnc1-c1cccs1` has an inhibition of 19.8%. For `Cc1cccc[n+]1CC(=O)c1ccccc1`, the inhibition was 5.04%. With `O=C(O)CCCn1c(=O)c2cccn2c2ccc(F)cc21` the inhibition was -8.92%. For `C/C(CC(=O)NC(C)(C)C)=N\NC(=O)c1ccco1`, the inhibition was 70.6% (active). In the case of `C/C(=N\NC(=S)NC1CCCCC1)c1ccc(C)o1`, the inhibition is reported as 52.7% (active). With `CS(=O)(=O)N1CCCC(C(=O)Nc2ccccc2C(F)(F)F)C1` (stereo unspecified) the inhibition was -10%. Work on `COc1ccc(CCNc2nc(C)cc(C)n2)cc1OC` yielded an inhibition of 23.6%. For `O=C(O)c1[nH]c2ccccc2c1C(c1cccc(O)c1)c1c(C(=O)O)[nH]c2ccccc12`, the inhibition was -5.15%. With `O=C(CN(C(=O)c1nsc(Cl)c1Cl)c1cccc(F)c1)NC1CCCC1` the inhibition was -1.89%. Molecule `CC(C)C(=O)Nc1ccc(C(=O)NNC(=O)c2cccs2)cc1` has an inhibition of 28.6%. Work on `Cc1ccc(S(=O)(=O)c2ccc(Oc3ccccc3)cc2)cc1` yielded an inhibition of -11.7%. In the case of `O=C(Nc1ccccc1-c1ccccc1)c1cccs1`, the inhibition is reported as -12.5%. With `NS(=O)(=O)c1ccc2nc(NC(=O)C3=COCCO3)sc2c1` the inhibition was 31.7% (active).
